# Assay results as given in PMC5540273 (PLoS ONE, 2017).
# Columns and labels:
# Conditions in all cases: concentration: 1 μM, replicates: in singlicate; n = 1
# MAP4K4 = tested on: MAP4K4
# MAP4K5 = tested on: MAP4K5
# MAPKAPK2 = tested on: MAPKAPK2
# MAPKAPK5 = tested on: MAPKAPK5
# MARK1 = tested on: MARK1
# MARK2 = tested on: MARK2
# MARK3 = tested on: MARK3
# MARK4 = tested on: MARK4
# MAST1 = tested on: MAST1
# MEK1 = tested on: T1, MEK1
# T1 construct: gene MAP2K1
# 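Also: KINOMEscan kinase panel screen.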
Compound,%Inh (MAP4K4),%Inh (MAP4K5),%Inh (MAPKAPK2),%Inh (MAPKAPK5),%Inh (MARK1),%Inh (MARK2),%Inh (MARK3),%Inh (MARK4),%Inh (MAST1),%Inh (MEK1)
O=C(Nc1ccccc1)Nc1cccc(Oc2ccc3nccn3n2)c1,0%,0%,0%,0%,2%,39%,0%,9%,0%,0%
Cc1ccc(C(=O)Nc2ccc(Nc3ccnc4cc(-c5ccccn5)ccc34)cc2O)cc1.Cl [GW440146],0%,70%,18%,0%,0%,0%,2%,4%,0%,0%
Nc1nc(-c2nccs2)c(-c2ccnc3ccccc23)s1 [GW693542],4%,0%,28%,0%,0%,0%,0%,1%,0%,0%
CN1C(=O)C(Nc2ccc(Cl)c(C(=O)O)c2)=C(c2ccc(Cl)cc2)C1=O [SB-404290],0%,0%,23%,12%,0%,27%,0%,13%,42%,0%
Fc1cc(Cl)ccc1Nc1ccnc2cc(-c3ccc(CN4CCCCC4)o3)ccc12 [GW560116],0%,0%,0%,0%,0%,0%,0%,0%,43%,4%
C[C@@H]1CCCCN1c1cc(-c2ccc3c(N)n[nH]c3c2)nc(N)n1 [GSK2258759],0%,0%,4%,0%,0%,0%,0%,0%,0%,27%
O=C1NC(=O)C(N2CCc3ccccc32)=C1c1ccccc1Cl [SB-373598],26%,24%,33%,8%,9%,10%,0%,17%,0%,13%
Cn1ccc2ncnc(Oc3ccc(Nc4nc5ccccc5[nH]4)cc3)c21,0%,0%,0%,0%,0%,9%,0%,13%,0%,0%
O=C(O)COc1ncnc2cc(-c3ccc4[nH]ncc4c3)sc12,0%,6%,0%,9%,8%,20%,0%,14%,0%,5%
COc1ccc(Nc2nccc(-c3cccc(NC(=O)c4cc5cc(F)ccc5[nH]4)c3)n2)cc1 [GSK1229782],22%,7%,0%,0%,9%,19%,0%,21%,20%,0%
CC(=O)Nc1nc2cnc(Nc3cc(NC(=O)c4cccc(CCC#N)c4)ccc3C)nc2s1,0%,0%,11%,3%,14%,0%,0%,12%,0%,0%
Cc1nnc(-c2ccc3occ(-c4ccc(S(C)=O)cc4)c3c2)[nH]1 (centres unmarked),0%,0%,0%,20%,21%,22%,0%,19%,7%,8%
CC(C)(C)c1ccc(C(=O)Nc2cn3cc(Cl)ccc3n2)cc1,2%,2%,0%,0%,0%,78%,0%,0%,0%,24%
COc1cc(Nc2nccc(N3CCC(NC(=O)Nc4cc(C)ccc4C)C3)n2)cc(OC)c1OC (centres unmarked) [GSK1379762],0%,0%,10%,0%,0%,0%,8%,9%,2%,0%
CN(C)CCN(C)C(=O)c1cc(-c2ccncc2)c(-c2ccc(Cl)c(O)c2)o1.Cl.Cl [SB-710397],18%,0%,2%,0%,0%,0%,0%,0%,10%,0%
Cc1cccc(-c2nc(Nc3ccncc3)c3ccccc3n2)n1 [GW855857],0%,0%,0%,0%,0%,0%,32%,25%,50%,0%
CCn1c(-c2ccccn2)nc2cnccc21 [SB-736398],0%,1%,21%,0%,0%,0%,3%,8%,47%,0%
Fc1cccc(COc2nnc(-c3ccc4c(c3)CCO4)o2)c1,0%,0%,0%,11%,14%,24%,0%,24%,21%,5%

Compound,%Inh (MAP4K4),%Inh (MAP4K5),%Inh (MAPKAPK2),%Inh (MAPKAPK5),%Inh (MARK1),%Inh (MARK2),%Inh (MARK3),%Inh (MARK4),%Inh (MAST1),%Inh (MEK1)
CS(=O)(=O)c1ccc(-c2nc3n(c2-c2ccncc2)CCC3)cc1 [SKF-105942],0%,0%,36%,0%,0%,0%,0%,0%,0%,0%
CCn1c(-c2cccnc2O)nc2cnccc21 [SB-736715],0%,0%,16%,0%,0%,15%,0%,0%,13%,0%
Nc1ncnc2[nH]c(-c3ccccc3)nc12 [AH5015],4%,0%,12%,0%,0%,0%,0%,0%,0%,0%
Cc1c(Cn2ccn3c(=O)cc(N4CCOCC4)nc23)cccc1C(F)(F)F [GSK2289044],0%,0%,4%,0%,0%,5%,2%,0%,0%,0%
Cc1cccc(-c2nc(-c3ccc(S(C)(=O)=O)cc3)sc2-c2ccnc(NCCc3ccccc3)c2)c1,0%,0%,0%,0%,0%,11%,0%,0%,0%,0%
Cc1cc(N2Cc3ccccc3C2)nc(Nc2ccc(S(=O)(=O)N3CCOCC3)cc2)n1.Cl [GSK1669917],0%,0%,4%,0%,0%,0%,12%,0%,0%,0%
CS(=O)(=O)c1ccc(-c2c(-c3ncn[nH]3)sc(N3CCOCC3)c2C#N)cc1,0%,0%,0%,0%,26%,10%,0%,24%,21%,2%
O=C(Nc1n[nH]c2nc(-c3nccs3)c(Br)cc12)C1CCCC1 [SB-742609],2%,4%,22%,0%,0%,0%,0%,0%,0%,0%
Cc1cc(NCC(c2ccccc2)c2ccccc2)nc(NCc2ccc(C(F)(F)F)cc2)n1 [GW497681],0%,0%,0%,0%,0%,0%,0%,0%,0%,0%
Clc1cc(Cl)cc(Nc2ccnc(Nc3cc(Cl)cc(Cl)c3)n2)c1 [GSK175726],0%,0%,0%,0%,0%,16%,0%,0%,0%,0%
COc1cc2nccc(Nc3ccc(NC(=O)c4ccc(C)cc4)c(O)c3)c2cc1OC.Cl [GW440132],0%,3%,8%,0%,0%,0%,0%,14%,0%,8%
NC(=O)c1nnc2ccccc2c1N,12%,11%,0%,0%,12%,0%,0%,19%,1%,40%
COc1cc2ncnc(Nc3ccc4nc(-c5ccccc5)[nH]c4c3)c2cc1OC.Cl [GW282450],0%,0%,24%,0%,0%,0%,0%,0%,0%,0%
Cc1ccc(NC(=O)Nc2cc(C(C)(C)C)nn2-c2ccccc2)cc1 [GSK1014915],19%,11%,25%,0%,0%,0%,17%,10%,0%,0%
O=c1cc(N2CCOCC2)nc2n(Cc3cccc(Cl)c3Cl)ccn12 [GSK2286295],4%,0%,5%,0%,0%,0%,0%,0%,0%,0%
COc1ccc(C2=C(Nc3cccc(C(=O)O)c3)C(=O)NC2=O)cc1 [SB-390765],0%,0%,0%,20%,3%,8%,0%,0%,30%,13%
Cc1c(O)cccc1Nc1ccnc2ccc(C(F)(F)F)cc12.Cl [GW466413],0%,0%,8%,0%,0%,0%,0%,2%,0%,0%
